Our source for the growth inhibition, inhibition and outcome values is PubChem BioAssay.

A short description of assay [1]: antimalarial activity against Dd2 strain (AID 2302;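 active = growth inhibition above 50% at the single 2 µM test dose, taken to imply half-maximal potency below 2 µM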;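 note: 0% = DMSO untreated growth and 100% = chloroquine plus artemisinin killed control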). Particulars: P. falciparum Dd2 in RBCs, LDH growth readout, 72 h; at 2 µM; stronger effect = higher value.
The nature of assay [2]: human hepatoma cell viability loss – ATP luminescence, cytotoxicity control for P. falciparum antimalarial project, primary screen (AID 2303;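 active = inhibition above 50%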;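 note: 0% = DMSO wells and 100% = digitonin-killed cells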). Conditions: HepG2 viability, 24-48 h, at 10 µM, stronger effect = higher value.
For assay [3], the target named is L-lactate dehydrogenase (Plasmodium falciparum (isolate CDC / Honduras)) (UniProt Q27743). Nature of the assay: PfLDH activity inhibition – cell lysate, 3D7 strain, counter-screen for P. falciparum growth inhibition project (AID 2304).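 Note: 0% = vehicle and 100% = reference inhibitor.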 Conditions: P. falciparum 3D7 crude extract, LDH APAD/NBT absorbance; at 2 µM; stronger effect = higher value. A general note: A counterscreen serves to expose hits that act by an unwanted route or on another target.

A short description of assay [4]: inhibition of 3D7 malaria parasite growth – strain 3D7 (AID 2306).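 Note: 0% = DMSO wells and 100% = chloroquine plus artemisinin control wells.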 Conditions: P. falciparum 3D7 erythrocytic growth, LDH absorbance, 72 h; at 2 µM; stronger effect = higher value.
Assay [5] concerns the target Calcium-dependent protein kinase 1 (Plasmodium falciparum (isolate 3D7)) (UniProt P62344). Nature of the assay: PfCDPK1 kinase inhibitors, biochemical, TCAMS library (AID 1159585; cut-off not given, nearly all actives have IC50 up to about 0.98 µM;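 note: inhibitors leave more ATP so luminescence rises with inhibition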). Conditions: recombinant PfCDPK1, Kinase-Glo ATP depletion luminescence. (In general: In Kinase-Glo more light means more ATP remaining.)
Assay [6] addresses Plasmodium falciparum protein kinase 6 (PK6, PF3D7_1337100) (UniProt Q8IDW1). The assay is described as follows: PfPK6 kinase inhibitors, biochemical, TCAMS library (AID 1159586). Conditions: recombinant PfPK6, Kinase-Glo ATP depletion luminescence.
Assay [7] addresses Protein kinase 7 (PK7), Plasmodium falciparum 3D7 (PF3D7_0213400) (UniProt Q7YTF7). Nature of the assay: inhibition of Plasmodium PK7 catalytic activity – biochemical, TCAMS antimalarial set, Kinase-Glo luminescence (AID 1159587). Conditions: recombinant PfPK7, Kinase-Glo ATP depletion luminescence.
Assay [8] concerns the target Calcium-dependent protein kinase 4 (Plasmodium falciparum (isolate 3D7)) (UniProt Q8IBS5). The assay is described as follows: PfCDPK4 kinase inhibitors, biochemical, TCAMS library (AID 1159588; cut-off not given, nearly all actives have IC50 up to about 0.91 µM). Conditions: recombinant PfCDPK4, Kinase-Glo ATP depletion luminescence.

For some of these results: Potency and affinity values are given separately. Activity calls are given as the source filed them. Unless noted, the rule behind the calls is not given here.

Chain of Protein kinase 7 (PK7), Plasmodium falciparum 3D7 (PF3D7_0213400) (Q7YTF7 1-343): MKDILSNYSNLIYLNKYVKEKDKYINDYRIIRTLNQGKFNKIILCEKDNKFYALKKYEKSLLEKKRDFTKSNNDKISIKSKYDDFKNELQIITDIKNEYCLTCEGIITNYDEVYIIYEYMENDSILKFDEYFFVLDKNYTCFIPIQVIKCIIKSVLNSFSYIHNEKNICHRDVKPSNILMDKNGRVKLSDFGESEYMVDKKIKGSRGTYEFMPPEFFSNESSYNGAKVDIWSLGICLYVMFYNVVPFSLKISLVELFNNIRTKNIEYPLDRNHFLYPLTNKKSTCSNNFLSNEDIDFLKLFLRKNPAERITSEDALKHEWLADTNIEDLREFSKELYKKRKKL
Chain of Plasmodium falciparum protein kinase 6 (PK6, PF3D7_1337100) (Q8IDW1 1-305): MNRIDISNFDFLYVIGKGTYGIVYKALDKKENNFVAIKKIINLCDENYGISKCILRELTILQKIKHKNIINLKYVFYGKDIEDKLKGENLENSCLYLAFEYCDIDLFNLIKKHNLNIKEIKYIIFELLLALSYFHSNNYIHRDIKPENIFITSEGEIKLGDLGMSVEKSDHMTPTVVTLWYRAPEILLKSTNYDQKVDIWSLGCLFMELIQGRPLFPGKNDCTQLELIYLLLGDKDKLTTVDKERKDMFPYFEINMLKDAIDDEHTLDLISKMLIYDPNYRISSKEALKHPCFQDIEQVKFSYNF
Chain of Calcium-dependent protein kinase 4 (Plasmodium falciparum (isolate 3D7)) (Q8IBS5 whole entry, looked up): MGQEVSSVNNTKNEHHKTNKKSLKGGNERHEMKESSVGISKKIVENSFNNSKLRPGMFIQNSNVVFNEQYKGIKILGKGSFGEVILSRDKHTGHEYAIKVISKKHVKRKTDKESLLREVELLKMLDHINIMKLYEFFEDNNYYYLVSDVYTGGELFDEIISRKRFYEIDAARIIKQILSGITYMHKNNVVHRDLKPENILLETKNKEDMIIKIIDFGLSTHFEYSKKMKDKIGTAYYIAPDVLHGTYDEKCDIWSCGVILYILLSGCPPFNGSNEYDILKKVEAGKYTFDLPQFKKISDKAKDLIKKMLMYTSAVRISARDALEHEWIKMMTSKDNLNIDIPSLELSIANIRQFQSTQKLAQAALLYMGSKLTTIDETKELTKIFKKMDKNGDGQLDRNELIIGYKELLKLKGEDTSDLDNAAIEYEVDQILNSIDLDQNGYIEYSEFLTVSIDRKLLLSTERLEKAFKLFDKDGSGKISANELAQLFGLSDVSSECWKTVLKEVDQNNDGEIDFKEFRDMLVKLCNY
Chain of L-lactate dehydrogenase (Plasmodium falciparum (isolate CDC / Honduras)) (Q27743 whole entry, looked up): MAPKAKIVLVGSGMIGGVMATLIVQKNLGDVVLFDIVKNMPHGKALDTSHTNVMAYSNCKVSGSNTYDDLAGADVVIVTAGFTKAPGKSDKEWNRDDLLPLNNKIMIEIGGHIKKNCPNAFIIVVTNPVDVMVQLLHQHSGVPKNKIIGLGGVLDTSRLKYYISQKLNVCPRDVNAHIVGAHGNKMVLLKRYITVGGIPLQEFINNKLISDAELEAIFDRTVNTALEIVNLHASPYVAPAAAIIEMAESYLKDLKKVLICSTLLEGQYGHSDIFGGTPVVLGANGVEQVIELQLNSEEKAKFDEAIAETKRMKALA
Chain of Calcium-dependent protein kinase 1 (Plasmodium falciparum (isolate 3D7)) (P62344 whole entry, looked up): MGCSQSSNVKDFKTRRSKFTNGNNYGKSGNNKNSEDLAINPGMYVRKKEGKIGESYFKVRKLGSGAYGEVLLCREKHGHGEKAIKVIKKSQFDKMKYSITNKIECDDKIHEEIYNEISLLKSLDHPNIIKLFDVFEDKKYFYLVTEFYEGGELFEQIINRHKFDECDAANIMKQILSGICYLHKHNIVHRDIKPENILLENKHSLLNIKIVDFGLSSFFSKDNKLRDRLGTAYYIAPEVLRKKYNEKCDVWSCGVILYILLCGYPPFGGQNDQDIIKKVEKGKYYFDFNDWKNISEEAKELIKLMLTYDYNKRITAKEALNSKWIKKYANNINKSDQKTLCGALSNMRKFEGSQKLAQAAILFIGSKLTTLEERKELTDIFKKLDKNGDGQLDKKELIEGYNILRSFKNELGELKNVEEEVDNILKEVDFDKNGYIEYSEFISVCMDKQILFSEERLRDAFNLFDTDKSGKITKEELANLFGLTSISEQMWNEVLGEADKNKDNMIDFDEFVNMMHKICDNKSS

As to `Cc1cc(NC(=O)[C@H](CC2CCCCC2)Nc2ccc(C#N)c3ccccc23)ccc1F`, the growth inhibition is 99% (active) in assay [1] and 102% (active) in assay [4]. The figures for the inhibition in assay [2] and in assay [3] were 21% (inactive) and -6% (inactive), respectively. Also, the outcome in assay [5], in assay [6], in assay [7] and in assay [8] was inactive.
`CS(=O)(=O)NCCCNCc1ccc(-c2ccc(-c3nc4ccc(C(F)(F)F)cc4[nH]3)s2)cc1`: the growth inhibition is 73% (active) in assay [1] and 99% (active) in assay [4]. The inhibition in assay [2] was 21% (inactive); in assay [3] it was -5% (inactive). Further, the outcome in assay [5], in assay [6], in assay [7] and in assay [8] was inactive.
Take `CC(C)C[C@H](NC(=O)c1ccc(OCCN2CCOCC2)cc1)C(=O)N[C@H](/C=N/NC(=O)c1ccccc1)CCc1ccccc1`: the growth inhibition in assay [1] is 90% (active); in assay [4] it was 98% (active). Moreover, the results for the inhibition in assay [2] and in assay [3] were 17% (inactive) and -3% (inactive), respectively. In addition, the result in assay [5], in assay [6], in assay [7] and in assay [8] was inactive.
With `COc1cccc(-c2cc(C(F)(F)F)n3ncc(C(=O)Nc4cc(Cl)ccc4O)c3n2)c1`, the growth inhibition in assay [1] and in assay [4] was 99% (active) throughout. For the same molecule, the inhibition is -9% (inactive) in assay [2] and 5% (inactive) in assay [3]. The outcome in assay [5], in assay [6], in assay [7] and in assay [8] was inactive.
As to `COc1ccc2nc(N3CCNCC3)nc(NCCCc3ccccc3)c2c1`, the growth inhibition in assay [1] was 43% (inactive); in assay [4], 100% (active). Also, the inhibition in assay [2] was 31% (inactive); in assay [3], -3% (inactive). Further, the result in assay [5], in assay [6], in assay [7] and in assay [8] was inactive.
As for `CC(=O)Nc1nc(C(=O)Nc2ccc(-c3cccc(-c4nc5ccc(F)cc5[nH]4)c3)cc2)cs1`, the figures for the growth inhibition in assay [1] and in assay [4] were 29% (inactive) and 94% (active), respectively. Besides, the inhibition was 86% (active) in assay [2] and -7% (inactive) in assay [3]. The outcome in assay [5], in assay [6], in assay [7] and in assay [8] was inactive.
Turning to `O=C(COc1ccccc1)NC1CCN(c2ccnc3cc(Cl)ccc23)C1` (stereo not given), the growth inhibition was 35% (inactive) in assay [1] and 101% (active) in assay [4]. In addition, the figures for the inhibition in assay [2] and in assay [3] were 22% (inactive) and -5% (inactive), respectively. The outcome in assay [5], in assay [6], in assay [7] and in assay [8] was inactive.
Take `Cc1cccc2[nH]c(-c3cccc(-c4ccc(CNCc5ccc(S(C)(=O)=O)cc5)cc4)c3)nc12`: the growth inhibition is 98% (active) in assay [1] and 101% (active) in assay [4]. The inhibition is 8% (inactive) in assay [2] and 6% (inactive) in assay [3]. Moreover, the result in assay [5], in assay [6], in assay [7] and in assay [8] was inactive.
As for `CCCCNCc1ccc(OCc2cccc(COc3ccc(CNCCCC)cc3)c2)cc1`, the growth inhibition in assay [1] is 35% (inactive); in assay [4], 100% (active). Moreover, the inhibition in assay [2] is 98% (active); in assay [3], 5% (inactive). The result in assay [5], in assay [6], in assay [7] and in assay [8] was inactive.
Take `CCCNC(=O)C1CCN(C(c2ccccc2)c2ccc(Cl)c(Cl)c2)CC1` (stereo not given): the growth inhibition in assay [1] and in assay [4] was 90% (active) in each case. The values for the inhibition in assay [2] and in assay [3] were 15% (inactive) and 1% (inactive), respectively. Moreover, the result in assay [5], in assay [6], in assay [7] and in assay [8] was inactive.
With `O=C(Nc1cccc(-c2nn3ccccc3c2-c2ccnc(Nc3cccc(F)c3)n2)c1)c1c(F)ccc(F)c1Cl`, the growth inhibition in assay [1] is 38% (inactive); in assay [4] it was 93% (active). Moreover, the inhibition is 41% (inactive) in assay [2] and 5% (inactive) in assay [3]. Besides, the result in assay [5], in assay [6], in assay [7] and in assay [8] was inactive.
`COc1ccc(COc2c(OC)cc(Cc3cnc(N)nc3N)cc2OC)cc1`: the growth inhibition in assay [1] is 23% (inactive); in assay [4] it was 90% (active). Further, the inhibition in assay [2] is 5% (inactive); in assay [3], 1% (inactive). In addition, the result in assay [5], in assay [6], in assay [7] and in assay [8] was inactive.
In the case of `COc1ccccc1/C=C/C(=O)NC1CCC(CCN2CCc3ccc(-c4cc(C)no4)cc3CC2)CC1` (stereo not given), the growth inhibition is 11% (inactive) in assay [1] and 95% (active) in assay [4]. Also, the values for the inhibition in assay [2] and in assay [3] were 47% (inactive) and 0% (inactive), respectively. Besides, the result in assay [5], in assay [6], in assay [7] and in assay [8] was inactive.
As to `Cc1cc(=O)c(-c2ccc(Oc3ccc(Cl)cc3Cl)cc2)c(C)[nH]1`, the growth inhibition in assay [1] was 73% (active); in assay [4] it was 93% (active). Further, the inhibition in assay [2] is -1% (inactive); in assay [3] it was -2% (inactive). Also, the result in assay [5], in assay [6], in assay [7] and in assay [8] was inactive.
As to `O=C(NCc1ccc(F)cc1)Nc1ccc(-c2ccc(-c3nc4ccccc4[nH]3)cc2)cc1`, the growth inhibition in assay [1] was 98% (active); in assay [4], 101% (active). Besides, the results for the inhibition in assay [2] and in assay [3] were 43% (inactive) and 4% (inactive), respectively. For the same molecule, the outcome in assay [5], in assay [6], in assay [7] and in assay [8] was inactive.
For the molecule `COc1cc(NC(=O)C(c2ccc(Cl)cc2)C(C)C)cc(OC)c1OC` (stereo not given), the growth inhibition in assay [1] is 100% (active); in assay [4] it was 101% (active). Moreover, the inhibition was 10% (inactive) in assay [2] and -1% (inactive) in assay [3]. Moreover, the result in assay [5], in assay [6], in assay [7] and in assay [8] was inactive.
As for `O=C(Nc1cccc(-c2ccc(-c3nc4ccc(C(F)(F)F)cc4[nH]3)cc2)c1)c1csnn1`, the growth inhibition in assay [1] was 93% (active); in assay [4] it was 98% (active). Further, the inhibition in assay [2] was 23% (inactive); in assay [3] it was 3% (inactive). Moreover, the result in assay [5], in assay [6], in assay [7] and in assay [8] was inactive.
Consider `Cc1ccc(/C=C/C(=O)NCCCCCN2CCCN(C(=O)Nc3ccc(Cl)c(Cl)c3)CC2)cc1`, for which the results for the growth inhibition in assay [1] and in assay [4] were 1% (inactive) and 95% (active), respectively. For the same molecule, the results for the inhibition in assay [2] and in assay [3] were 24% (inactive) and 2% (inactive), respectively. The result in assay [5], in assay [6], in assay [7] and in assay [8] was inactive.
On to `FC(F)(F)c1ccc2nc(-c3ccc(-c4cccc(CN5CCN(CCN6CCOCC6)CC5)c4)cc3)[nH]c2c1`, for which the growth inhibition in assay [1] was 77% (active); in assay [4] it was 98% (active). The inhibition in assay [2] was 47% (inactive); in assay [3] it was -6% (inactive). In addition, the result in assay [5], in assay [6], in assay [7] and in assay [8] was inactive.
For `COc1ccc2nccc(NCC3(O)CCC(NCc4ccc5c(n4)NC(=O)CS5)CC3)c2n1` (stereo not given), the figures for the growth inhibition in assay [1] and in assay [4] were 23% (inactive) and 100% (active), respectively. The inhibition is 16% (inactive) in assay [2] and 3% (inactive) in assay [3]. The result in assay [5], in assay [6], in assay [7] and in assay [8] was inactive.

Usually inhibition stands for the drop in the measured response relative to a control, in per cent.
